Assay results reported in PubChem BioAssay.
The source made the active and inactive calls.

What was measured:
Albumin (Bos taurus) = Albumin (Bos taurus) (UniProt P02769); assay: compounds binding labelled BSA control protein – biochemical, small-molecule microarray, Alexa647 label, 635/667 nm fluorescence, artefact control for SMM control protein annotation, profiling panel (AID 1118); conditions: BSA-A647 binding, fluorescence 635 nm, higher = more signal;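 note: score merges 667 nm emission intensity and signal-to-noise per printed compound spot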
[1] = probe aXIP binding to arrayed compounds – biochemical, NeuroSMM set, 635/667 nm fluorescence, primary screen (AID 1119); conditions: small-molecule microarray, higher = more signal, called active from +8 up or from −8 down;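 note: probe is the protein aXip251-270 applied at 1 µg/mL to compound-printed slides; binding of probe to printed compounds measured as 667 nm fluorescence plus signal to noise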
[2] = probe aNOTCH3 binding on compound microarray – biochemical, small-molecule microarray, 635/667 nm fluorescence, primary screen (AID 1120); conditions: higher = more signal;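 note: probe is a biotin-tagged antibody raised against NOTCH3 rather than NOTCH3 protein; score merges spot fluorescence near 667 nm with spot signal to noise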
[3] = probe aNOTCH2 binding on compound microarray – biochemical, small-molecule microarray, 635/667 nm fluorescence, primary screen (AID 1121); conditions: higher = more signal;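 note: score merges feature fluorescence read at 667 nm with its signal to noise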
[4] = target: Carbonic anhydrase 2 (Homo sapiens) (UniProt P00918); assay: compounds binding carbonic anhydrase 2 – biochemical, small-molecule microarray, Alexa647-labelled CAII, profiling panel (AID 1122); conditions: CAII-A647 binding fluorescence, higher = more signal
[5] = COS7 lysate on small-molecule microarray, probe aHis, 635 nm (AID 1123); conditions: COS7 cell lysate, fluorescence, higher = more signal;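 note: z-score combines 667nm fluorescence intensity with signal-to-noise per printed compound spot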
[6] = probe aLAP1 signal on lysate-treated microarray – cell lysate, small-molecule microarray, COS7 lysate, primary screen (AID 1124); conditions: probe aLAP1, fluorescence, higher = more signal;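 note: lysate comes from COS7 cells expressing LAP1 and is applied at 0.3 µg/mL; score merges spot fluorescence near 667 nm with signal-to-noise over triplicate slides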
Sam68 (KHDRBS1) = assay: compounds binding KHDRBS1 protein – biochemical, small-molecule microarray, 635 nm fluorescence, primary screen (AID 1125); conditions: higher = more signal;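 note: score merges 667 nm channel intensity with signal to noise over triplicate slides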
[7] = tested on: Chordin-like protein 2 (CHRDL2); assay: compounds binding chordin-like 2 – biochemical, small-molecule microarray, 635 nm fluorescence, primary screen (AID 1126); conditions: fluorescence 635 nm, higher = more signal;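 note: printed compound slides probed with Chrdl2 protein at 4 µg/mL for 1 h at 4 C; score merges 667 nm emission intensity with signal to noise over three replicate slides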
[8] = target: Concanavalin-A (Canavalia ensiformis) (UniProt P02866); assay: compounds binding concanavalin A lectin – biochemical, small-molecule microarray, Alexa647 label, 635 nm, artefact control for SMM control protein annotation, primary screen (AID 1127); conditions: ConA-A647 binding fluorescence, higher = more signal;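 note: z combines 667 nm emission intensity with signal-to-noise across three replicate slides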
[9] = compounds binding Alexa647 anti-His antibody – biochemical, small-molecule microarray, 635 nm fluorescence, artefact control for SMM control protein annotation, primary screen (AID 1128); conditions: higher = more signal;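 note: score merges feature fluorescence with signal-to-noise for each printed compound spot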
[10] = tested on: Human papillomavirus type 1a E7 protein (residues 1-88); assay: HPV1a E7 small-molecule binders, primary screen, biochemical, small-molecule microarray, residues 1-88, 635 nm (AID 1129); conditions: small-molecule microarray binding, fluorescence 635 nm; higher = more signal
[11] = target: Focal adhesion kinase 1 (Homo sapiens) (UniProt Q05397); assay: PTK2 protein binding on printed compound slides – biochemical, small-molecule microarray, 635/667 nm fluorescence, BSA, DTT, primary screen (AID 1130); conditions: 635 nm fluorescence, higher = more signal;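 note: composite of spot emission at 667 nm and signal to noise over triplicate slides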
[12] = tested on: Fibrinogen (Alexa647-labelled); assay: Alexa647-fibrinogen binding to printed small molecules – biochemical, small-molecule microarray, 635/667 nm fluorescence, artefact control for SMM control-protein annotation, profiling panel (AID 1131); conditions: fibrinogen-A647 binding fluorescence, higher = more signal;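 note: z-score merges 667 nm fluorescence with per-spot signal-to-noise over triplicate slides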
[13] = target: Follistatin (Homo sapiens) (UniProt P19883); assay: FST protein binding to printed compounds – biochemical, small-molecule microarray, 635/667 nm fluorescence, primary screen (AID 1132); conditions: 635 nm fluorescence, higher = more signal
[14] = target: Fibroblast growth factor 2 (Homo sapiens) (UniProt P09038); assay: basic fibroblast growth factor binding to printed compounds – biochemical, small-molecule microarray, 635/667 nm fluorescence, primary screen (AID 1133); conditions: FGF2, fluorescence 635/667, higher = more signal
[15] = JC-1 mitochondrial potential readout, lung cancer cells – cell-based, A549, JC-1 fluorescence, basal, 24 h, 100 nL, profiling panel (AID 1138); conditions: higher = more signal;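 note: A549 lung adenocarcinoma cells under basal conditions with no added stimulus; test concentration not given here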
Lefty1 = Lefty1 protein binding to printed compounds – biochemical, small-molecule microarray, 635/667 nm fluorescence, primary screen (AID 1139); conditions: fluorescence 635/667, higher = more signal
[16] = tested on: wheat germ agglutinin (Triticum aestivum), Alexa647-labelled; assay: Alexa647-WGA lectin binding to printed small molecules – biochemical, small-molecule microarray, 635/667 nm fluorescence, artefact control for SMM control-protein annotation, profiling panel (AID 1140); conditions: WGA-A647 binding, 635 nm fluorescence, higher = more signal;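 note: score merges 667 nm feature emission with signal to noise over triplicate slides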
[17] = target: Luciferin 4-monooxygenase (Photinus pyralis) (UniProt P08659); assay: inhibition of purified Photinus pyralis luciferase – biochemical, luminescence, purified enzyme, 2006 set, primary screen (AID 1141); conditions: purified firefly luciferase, SteadyGlo luminescence, 30 min; higher = more signal, called active from +8 up or from −8 down;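 note: cell-free assay with purified firefly luciferase at 100 ng per well in PBS; test concentration not given here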
Sequence of Luciferin 4-monooxygenase (Photinus pyralis) (P08659 whole entry, looked up): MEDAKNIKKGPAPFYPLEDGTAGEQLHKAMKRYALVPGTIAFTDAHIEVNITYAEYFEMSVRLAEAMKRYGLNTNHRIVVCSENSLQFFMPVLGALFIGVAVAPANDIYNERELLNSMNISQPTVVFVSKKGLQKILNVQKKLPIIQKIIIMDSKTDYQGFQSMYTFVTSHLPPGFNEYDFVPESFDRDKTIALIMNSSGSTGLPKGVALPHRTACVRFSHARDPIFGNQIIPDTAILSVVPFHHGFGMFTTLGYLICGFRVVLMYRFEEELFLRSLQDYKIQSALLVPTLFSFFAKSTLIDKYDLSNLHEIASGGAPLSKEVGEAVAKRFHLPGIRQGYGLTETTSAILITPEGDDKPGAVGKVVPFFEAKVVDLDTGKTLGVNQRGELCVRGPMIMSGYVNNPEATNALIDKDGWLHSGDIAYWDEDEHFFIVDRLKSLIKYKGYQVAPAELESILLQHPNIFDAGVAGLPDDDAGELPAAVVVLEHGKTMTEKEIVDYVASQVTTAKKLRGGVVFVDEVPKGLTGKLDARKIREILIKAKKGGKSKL

Sequence of Follistatin (Homo sapiens) (P19883 whole entry, looked up): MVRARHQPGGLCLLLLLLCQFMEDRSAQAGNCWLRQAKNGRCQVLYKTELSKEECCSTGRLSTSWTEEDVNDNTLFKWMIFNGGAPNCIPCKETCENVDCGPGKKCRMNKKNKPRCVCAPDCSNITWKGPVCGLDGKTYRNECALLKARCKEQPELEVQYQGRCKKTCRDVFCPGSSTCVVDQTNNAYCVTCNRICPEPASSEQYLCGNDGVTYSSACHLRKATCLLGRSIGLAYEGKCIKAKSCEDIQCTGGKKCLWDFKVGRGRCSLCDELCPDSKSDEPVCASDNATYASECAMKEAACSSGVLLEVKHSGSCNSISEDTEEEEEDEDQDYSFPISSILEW
Sequence of Focal adhesion kinase 1 (Homo sapiens) (Q05397 whole entry, looked up): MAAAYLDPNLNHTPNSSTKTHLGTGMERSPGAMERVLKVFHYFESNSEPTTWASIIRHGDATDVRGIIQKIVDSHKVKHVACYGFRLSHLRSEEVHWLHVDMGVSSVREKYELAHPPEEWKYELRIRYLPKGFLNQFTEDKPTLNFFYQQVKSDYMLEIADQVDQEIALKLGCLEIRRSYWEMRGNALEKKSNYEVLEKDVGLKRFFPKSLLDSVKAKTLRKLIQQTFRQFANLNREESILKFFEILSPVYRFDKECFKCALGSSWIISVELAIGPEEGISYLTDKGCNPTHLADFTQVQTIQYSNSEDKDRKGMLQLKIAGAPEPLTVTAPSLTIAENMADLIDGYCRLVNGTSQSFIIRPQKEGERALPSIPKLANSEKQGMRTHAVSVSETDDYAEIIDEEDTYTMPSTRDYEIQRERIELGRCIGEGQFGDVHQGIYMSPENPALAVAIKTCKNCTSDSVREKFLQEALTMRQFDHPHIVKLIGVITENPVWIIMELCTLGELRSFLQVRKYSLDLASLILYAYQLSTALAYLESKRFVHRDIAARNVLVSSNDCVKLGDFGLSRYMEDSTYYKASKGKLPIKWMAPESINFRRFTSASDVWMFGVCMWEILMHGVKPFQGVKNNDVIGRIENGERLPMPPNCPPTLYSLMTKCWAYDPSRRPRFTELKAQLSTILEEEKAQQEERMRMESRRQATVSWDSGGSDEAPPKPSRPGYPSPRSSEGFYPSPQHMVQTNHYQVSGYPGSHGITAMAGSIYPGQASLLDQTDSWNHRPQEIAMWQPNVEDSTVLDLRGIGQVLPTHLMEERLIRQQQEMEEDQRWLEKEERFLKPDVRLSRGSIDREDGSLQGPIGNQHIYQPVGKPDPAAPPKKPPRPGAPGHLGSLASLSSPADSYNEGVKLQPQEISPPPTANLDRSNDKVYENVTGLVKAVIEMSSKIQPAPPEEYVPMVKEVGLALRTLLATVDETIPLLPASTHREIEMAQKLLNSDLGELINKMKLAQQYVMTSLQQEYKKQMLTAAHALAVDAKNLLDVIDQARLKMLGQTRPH
Sequence of Fibroblast growth factor 2 (Homo sapiens) (P09038 whole entry, looked up): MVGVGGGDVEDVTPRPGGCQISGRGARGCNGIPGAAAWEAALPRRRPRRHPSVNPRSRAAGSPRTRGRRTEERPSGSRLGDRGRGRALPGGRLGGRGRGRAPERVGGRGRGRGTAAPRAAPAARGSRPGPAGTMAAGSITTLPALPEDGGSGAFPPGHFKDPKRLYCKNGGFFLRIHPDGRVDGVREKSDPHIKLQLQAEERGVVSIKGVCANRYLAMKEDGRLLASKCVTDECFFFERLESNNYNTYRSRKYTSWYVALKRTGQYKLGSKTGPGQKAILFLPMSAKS
Sequence of Concanavalin-A (Canavalia ensiformis) (P02866 whole entry, looked up): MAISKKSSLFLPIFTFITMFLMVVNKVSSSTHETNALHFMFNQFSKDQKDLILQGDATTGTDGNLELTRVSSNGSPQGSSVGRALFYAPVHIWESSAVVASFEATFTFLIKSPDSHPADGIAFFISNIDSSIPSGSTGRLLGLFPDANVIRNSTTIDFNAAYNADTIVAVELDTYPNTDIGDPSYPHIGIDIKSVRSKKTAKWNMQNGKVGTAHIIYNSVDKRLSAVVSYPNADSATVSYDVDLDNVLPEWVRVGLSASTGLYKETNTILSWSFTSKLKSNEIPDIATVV
Sequence of Albumin (Bos taurus) (P02769 whole entry, looked up): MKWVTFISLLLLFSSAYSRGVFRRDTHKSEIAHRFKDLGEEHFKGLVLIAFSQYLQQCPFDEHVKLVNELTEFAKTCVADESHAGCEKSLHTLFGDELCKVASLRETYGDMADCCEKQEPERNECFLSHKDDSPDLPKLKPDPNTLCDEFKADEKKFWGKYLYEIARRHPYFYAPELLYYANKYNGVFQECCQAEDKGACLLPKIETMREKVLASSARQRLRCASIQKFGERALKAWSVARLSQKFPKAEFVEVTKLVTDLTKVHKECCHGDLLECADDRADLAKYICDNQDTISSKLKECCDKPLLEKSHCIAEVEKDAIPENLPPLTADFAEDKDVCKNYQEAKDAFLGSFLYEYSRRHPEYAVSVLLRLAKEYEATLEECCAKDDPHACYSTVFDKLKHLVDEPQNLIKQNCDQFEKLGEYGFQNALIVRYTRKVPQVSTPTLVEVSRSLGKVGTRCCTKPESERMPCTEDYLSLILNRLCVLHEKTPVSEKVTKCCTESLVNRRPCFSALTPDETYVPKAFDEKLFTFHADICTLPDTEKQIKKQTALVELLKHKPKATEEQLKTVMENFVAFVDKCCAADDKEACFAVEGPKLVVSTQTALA

With `CC(C)[Si]1(C(C)C)O[C@@H](c2ccccc2)c2cc(-c3ccc(-c4ccc(Cl)c(Cl)c4)o3)nc(-c3ccccc3)c21` the composite z-score (Albumin (Bos taurus)) was 0.473, the composite Z-score [1] was -0.0194 (inactive) and the composite z-score [2] was -0.0918. For the same molecule, the composite z-score [3] was -0.133, the composite z-score [4] was 0.233 and the composite z-score [5] was 0.308. It also gave a composite z-score [6] of 0.0588, a composite z-score (Sam68 (KHDRBS1)) of 0.278 and a composite z-score [7] of -0.432. It also gave a composite z-score [8] of 0.989, a composite z-score [9] of 2.46 and a composite z-score [10] of 0.361. It also gave a composite z-score [11] of -0.289, a composite z-score [12] of 0.291 and a composite z-score [13] of -0.139. The composite z-score [14] was 0.0622, the z-score [15] was -0.133 and the composite z-score (Lefty1) was -0.0995. For the same molecule, the composite z-score [16] was 0.533 and the z-score [17] was -0.266 (inactive).

For `COC(=O)[C@H](Cc1ccccc1)N[C@@H](/C=C/C1CC1)[C@H](O)Cc1ccccc1`, the composite z-score (Albumin (Bos taurus)) was 0.0881, the composite Z-score [1] was -0.16 (inactive) and the composite z-score [2] was -0.246. It also gave a composite z-score [3] of -0.244, a composite z-score [4] of 0.209 and a composite z-score [5] of -0.255. The composite z-score [6] was 0.0885, the composite z-score (Sam68 (KHDRBS1)) was -0.0844 and the composite z-score [7] was -0.0635. It also gave a composite z-score [8] of 0.65, a composite z-score [9] of -0.477 and a composite z-score [10] of -0.236. The composite z-score [11] was -0.415, the composite z-score [12] was 0.475 and the composite z-score [13] was -0.405. The composite z-score [14] was -0.489, the z-score [15] was -0.349 and the composite z-score (Lefty1) was -0.21. For the same molecule, the composite z-score [16] was 0.319 and the z-score [17] was 0.702 (inactive).

For `CN1C(=O)C2C=CC(C(O)c3ccco3)N(Nc3ccccc3)C2C1=O` (stereo not given), the composite z-score (Albumin (Bos taurus)) was -0.152, the composite Z-score [1] was 0.472 (inactive) and the composite z-score [2] was 0.0974. It also gave a composite z-score [3] of -0.0267, a composite z-score [4] of 0.803 and a composite z-score [5] of -0.039. It also gave a composite z-score [6] of 0.574, a composite z-score (Sam68 (KHDRBS1)) of 0.68 and a composite z-score [7] of 0.685. For the same molecule, the composite z-score [8] was 0.477, the composite z-score [9] was 1.72 and the composite z-score [10] was 0.103. It also gave a composite z-score [11] of -0.0653, a composite z-score [12] of 0.822 and a composite z-score [13] of 0.861. The composite z-score [14] was 0.33, the z-score [15] was 0.207 and the composite z-score (Lefty1) was 0.332. The composite z-score [16] was 0.594 and the z-score [17] was 0.0206 (inactive).

With `CC(C)=CCN[C@H](CO)c1ccccc1` the composite z-score (Albumin (Bos taurus)) was -0.0472, the composite Z-score [1] was -0.139 (inactive) and the composite z-score [2] was -0.0122. It also gave a composite z-score [3] of -0.14, a composite z-score [4] of -0.115 and a composite z-score [5] of 0.0524. The composite z-score [6] was -0.021, the composite z-score (Sam68 (KHDRBS1)) was -0.127 and the composite z-score [7] was 0.218. For the same molecule, the composite z-score [8] was 0.0857, the composite z-score [9] was -0.23 and the composite z-score [10] was -0.341. It also gave a composite z-score [11] of -0.0383, a composite z-score [12] of 0.118 and a composite z-score [13] of 0.546. It also gave a composite z-score [14] of 0.314, a z-score [15] of -0.989 and a composite z-score (Lefty1) of 0.564. For the same molecule, the composite z-score [16] was -0.246 and the z-score [17] was 0.765 (inactive).

With `COc1ccc(C#Cc2ccc3c(c2)[C@]2(C(=O)N3)[C@H](C(=O)Nc3nc4ccccc4s3)[C@H]3C(=O)O[C@H](c4ccccc4)[C@H](c4ccccc4)N3[C@@H]2c2ccc(O)cc2)cc1` the composite z-score (Albumin (Bos taurus)) was 0.835, the composite Z-score [1] was 0.257 (inactive) and the composite z-score [2] was 1.29. It also gave a composite z-score [3] of 0.158, a composite z-score [4] of 0.406 and a composite z-score [5] of 2.65. The composite z-score [6] was 0.641, the composite z-score (Sam68 (KHDRBS1)) was 1.31 and the composite z-score [7] was 0.172. The composite z-score [8] was 1.12, the composite z-score [9] was 0.973 and the composite z-score [10] was 1.24. For the same molecule, the composite z-score [11] was 0.289, the composite z-score [12] was 0.997 and the composite z-score [13] was 1.38. It also gave a composite z-score [14] of 0.882, a z-score [15] of -2.22 and a composite z-score (Lefty1) of 1.72. The composite z-score [16] was 1.18 and the z-score [17] was 0.0616 (inactive).
